# From the supplement of paper PMC4022240
# ± gives the standard deviation.
# Columns and labels:
# Experiment in all cases: peptide microarray binding signal (635 nm), min-max normalized on array (fraction of array maximum); higher = stronger binding
# [1] = biological target: T1, HaloTag-ATRX ADD domain (163-292)
# T1 chain: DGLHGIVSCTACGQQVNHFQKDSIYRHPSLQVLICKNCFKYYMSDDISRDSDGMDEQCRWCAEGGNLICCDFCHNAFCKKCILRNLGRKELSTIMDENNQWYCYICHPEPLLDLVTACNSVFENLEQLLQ
# Outline: (§1)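 Histone 13-mer peptide–cellulose conjugates were printed in triplicate on nitrocellulose with a Cy3 tracer, then blocked overnight at 4°C. Arrays were probed for 1 h at 4°C with biotin-labelled HaloTag reader fusions (10 nM to 1 μM) plus streptavidin-Alexa Fluor 647, or with rabbit histone antibodies (1:10,000 to 1:2,000) plus anti-rabbit Alexa 647. An Axon GenePix 4000B scanned 635 nm for signal and 532 nm for misprints. Binding signal is the triplicate-spot mean intensity, min-max scaled per library.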
# [2] = biological target: HaloTag-ING2 PHD (mouse Ing2 200-280)
# Outline: as §1
# [3] = biological target: anti-H3K4me3 antibody ab8580
# Outline: as §1
# [4] = biological target: anti-H3K9me3 antibody ab8898
# Outline: as §1
# [5] = peptide region: H3 73-85, peptide modifications: H3K79me3, binder concentration: 1:2,000 dilution
# [6] = peptide region: H3 73-85, peptide modifications: H3K79me3, binder concentration: 1:10,000 dilution
# [7] = peptide region: H3 73-85, peptide modifications: H3K79me3 H3T80ph, binder concentration: 1:2,000 dilution
# [8] = peptide region: H3 73-85, peptide modifications: H3K79me3 H3T80ph, binder concentration: 1:10,000 dilution
# [9] = peptide region: H3 73-85, peptide modifications: H3T80ph, binder concentration: 1:2,000 dilution
# [10] = peptide region: H3 73-85, peptide modifications: H3T80ph, binder concentration: 1:10,000 dilution
# [11] = peptide region: H3 112-124, binder concentration: 1:2,000 dilution
# [12] = peptide region: H3 112-124, binder concentration: 1:10,000 dilution
# [13] = peptide region: H3 112-124, peptide modifications: H3K115ac H3K122ac, binder concentration: 1:2,000 dilution
# [14] = peptide region: H3 112-124, peptide modifications: H3K115ac H3K122ac, binder concentration: 1:10,000 dilution
# [15] = peptide region: H3 112-124, peptide modifications: H3K115ac H3K122me1, binder concentration: 1:2,000 dilution
# [16] = peptide region: H3 112-124, peptide modifications: H3K115ac H3K122me1, binder concentration: 1:10,000 dilution
# [17] = peptide region: H3 112-124, peptide modifications: H3K115ac H3K122me2, binder concentration: 1:2,000 dilution
# [18] = peptide region: H3 112-124, peptide modifications: H3K115ac H3K122me2, binder concentration: 1:10,000 dilution
# [19] = peptide region: H3 112-124, peptide modifications: H3K115ac H3K122me3, binder concentration: 1:2,000 dilution
# [20] = peptide region: H3 112-124, peptide modifications: H3K115ac H3K122me3, binder concentration: 1:10,000 dilution
# [21] = peptide region: H3 112-124, peptide modifications: H3K115ac H3R116cit, binder concentration: 1:2,000 dilution
# [22] = peptide region: H3 112-124, peptide modifications: H3K115ac H3R116cit, binder concentration: 1:10,000 dilution
# [23] = peptide region: H3 112-124, peptide modifications: H3K115ac H3R116me1, binder concentration: 1:2,000 dilution
# [24] = peptide region: H3 112-124, peptide modifications: H3K115ac H3R116me1, binder concentration: 1:10,000 dilution
binder,measurement,setting,value
EIAQDFKTDLRFQ [H3 73-85 E I A Q D F Kme3 T D L R F Q],peptide microarray binding signal,"[1]; peptide region: H3 73-85, peptide modifications: H3K79me3, binder concentration: 50 nM",0.0032 ± 3.5e-05
same,peptide microarray binding signal,"[1]; peptide region: H3 73-85, peptide modifications: H3K79me3, binder concentration: 500 nM",0.0059 ± 0.0008
same,peptide microarray binding signal,"[2]; peptide region: H3 73-85, peptide modifications: H3K79me3, binder concentration: 10 nM",0.00483 ± 8.8e-05
same,peptide microarray binding signal,"[2]; peptide region: H3 73-85, peptide modifications: H3K79me3, binder concentration: 100 nM",0.00723 ± 0.00027
same,peptide microarray binding signal,[3]; [5],0.00851 ± 0.00073
same,peptide microarray binding signal,[3]; [6],0.0112 ± 0.0053
same,peptide microarray binding signal,[4]; [5],0.227 ± 0.017
same,peptide microarray binding signal,[4]; [6],0.201 ± 0.042
EIAQDFKTDLRFQ [H3 73-85 E I A Q D F Kme3 Tph D L R F Q],peptide microarray binding signal,"[1]; peptide region: H3 73-85, peptide modifications: H3K79me3 H3T80ph, binder concentration: 50 nM",0.001066 ± 5.3e-06
same,peptide microarray binding signal,"[1]; peptide region: H3 73-85, peptide modifications: H3K79me3 H3T80ph, binder concentration: 500 nM",0.0021 ± 0.00018
same,peptide microarray binding signal,"[2]; peptide region: H3 73-85, peptide modifications: H3K79me3 H3T80ph, binder concentration: 10 nM",0.00221 ± 6.6e-05
same,peptide microarray binding signal,"[2]; peptide region: H3 73-85, peptide modifications: H3K79me3 H3T80ph, binder concentration: 100 nM",0.00333 ± 0.0011
same,peptide microarray binding signal,[3]; [7],0.000887 ± 9.8e-05
same,peptide microarray binding signal,[3]; [8],0.00183 ± 0.00035
same,peptide microarray binding signal,[4]; [7],0.0135 ± 0.0079
same,peptide microarray binding signal,[4]; [8],0.00577 ± 0.0016
EIAQDFKTDLRFQ [H3 73-85 E I A Q D F K Tph D L R F Q],peptide microarray binding signal,"[1]; peptide region: H3 73-85, peptide modifications: H3T80ph, binder concentration: 50 nM",0.00129 ± 3.8e-05
same,peptide microarray binding signal,"[1]; peptide region: H3 73-85, peptide modifications: H3T80ph, binder concentration: 500 nM",0.00386 ± 0.00022
same,peptide microarray binding signal,"[2]; peptide region: H3 73-85, peptide modifications: H3T80ph, binder concentration: 10 nM",0.00406 ± 0.00014
same,peptide microarray binding signal,"[2]; peptide region: H3 73-85, peptide modifications: H3T80ph, binder concentration: 100 nM",0.000921
same,peptide microarray binding signal,[3]; [9],0.000547 ± 3.5e-05
same,peptide microarray binding signal,[3]; [10],0.000685 ± 7.2e-06
same,peptide microarray binding signal,[4]; [9],0.00186 ± 2e-05
same,peptide microarray binding signal,[4]; [10],0.00127 ± 4.6e-05
IHAKRVTIMPKDI [H3 112-124 I H A K R V T I M P K D I],peptide microarray binding signal,"[1]; peptide region: H3 112-124, binder concentration: 50 nM",0.00972 ± 0.00063
same,peptide microarray binding signal,"[1]; peptide region: H3 112-124, binder concentration: 500 nM",0.0345 ± 0.00086
same,peptide microarray binding signal,"[2]; peptide region: H3 112-124, binder concentration: 10 nM",0.0135 ± 0.0014
same,peptide microarray binding signal,"[2]; peptide region: H3 112-124, binder concentration: 100 nM",0.0205 ± 0.0093
same,peptide microarray binding signal,[3]; [11],0.00261 ± 0.00029
same,peptide microarray binding signal,[3]; [12],0.001883 ± 1.8e-05
same,peptide microarray binding signal,[4]; [11],0.00415 ± 0.00045
same,peptide microarray binding signal,[4]; [12],0.00167 ± 2.8e-05
IHAKRVTIMPKDI [H3 112-124 I H A Kac R V T I M P Kac D I],peptide microarray binding signal,"[1]; peptide region: H3 112-124, peptide modifications: H3K115ac H3K122ac, binder concentration: 50 nM",0.00947 ± 0.0003
same,peptide microarray binding signal,"[1]; peptide region: H3 112-124, peptide modifications: H3K115ac H3K122ac, binder concentration: 500 nM",0.0259 ± 0.00095
same,peptide microarray binding signal,"[2]; peptide region: H3 112-124, peptide modifications: H3K115ac H3K122ac, binder concentration: 10 nM",0.0323 ± 0.0014
same,peptide microarray binding signal,"[2]; peptide region: H3 112-124, peptide modifications: H3K115ac H3K122ac, binder concentration: 100 nM",0.0605 ± 0.013
same,peptide microarray binding signal,[3]; [13],0.00336 ± 0.0003
same,peptide microarray binding signal,[3]; [14],0.00417 ± 0.0002
same,peptide microarray binding signal,[4]; [13],0.00288 ± 0.00013
same,peptide microarray binding signal,[4]; [14],0.00242 ± 9.5e-05
IHAKRVTIMPKDI [H3 112-124 I H A Kac R V T I M P Kme D I],peptide microarray binding signal,"[1]; peptide region: H3 112-124, peptide modifications: H3K115ac H3K122me1, binder concentration: 50 nM",0.00809 ± 8.8e-05
same,peptide microarray binding signal,"[1]; peptide region: H3 112-124, peptide modifications: H3K115ac H3K122me1, binder concentration: 500 nM",0.0164 ± 0.00068
same,peptide microarray binding signal,"[2]; peptide region: H3 112-124, peptide modifications: H3K115ac H3K122me1, binder concentration: 10 nM",0.0183 ± 0.00056
same,peptide microarray binding signal,"[2]; peptide region: H3 112-124, peptide modifications: H3K115ac H3K122me1, binder concentration: 100 nM",0.0281 ± 0.0012
same,peptide microarray binding signal,[3]; [15],0.00164 ± 0.00014
same,peptide microarray binding signal,[3]; [16],0.002054 ± 1.9e-05
same,peptide microarray binding signal,[4]; [15],0.00136 ± 6.1e-05
same,peptide microarray binding signal,[4]; [16],0.00138 ± 1.4e-05
IHAKRVTIMPKDI [H3 112-124 I H A Kac R V T I M P Kme2 D I],peptide microarray binding signal,"[1]; peptide region: H3 112-124, peptide modifications: H3K115ac H3K122me2, binder concentration: 50 nM",0.00668 ± 0.00012
same,peptide microarray binding signal,"[1]; peptide region: H3 112-124, peptide modifications: H3K115ac H3K122me2, binder concentration: 500 nM",0.0132 ± 0.00064
same,peptide microarray binding signal,"[2]; peptide region: H3 112-124, peptide modifications: H3K115ac H3K122me2, binder concentration: 10 nM",0.0198 ± 0.004
same,peptide microarray binding signal,"[2]; peptide region: H3 112-124, peptide modifications: H3K115ac H3K122me2, binder concentration: 100 nM",0.0271 ± 0.0018
same,peptide microarray binding signal,[3]; [17],0.00159 ± 0.00013
same,peptide microarray binding signal,[3]; [18],0.00211 ± 5.8e-05
same,peptide microarray binding signal,[4]; [17],0.00169 ± 0.00021
same,peptide microarray binding signal,[4]; [18],0.00133 ± 4e-05
IHAKRVTIMPKDI [H3 112-124 I H A Kac R V T I M P Kme3 D I],peptide microarray binding signal,"[1]; peptide region: H3 112-124, peptide modifications: H3K115ac H3K122me3, binder concentration: 50 nM",0.0118 ± 0.00049
same,peptide microarray binding signal,"[1]; peptide region: H3 112-124, peptide modifications: H3K115ac H3K122me3, binder concentration: 500 nM",0.027 ± 0.0019
same,peptide microarray binding signal,"[2]; peptide region: H3 112-124, peptide modifications: H3K115ac H3K122me3, binder concentration: 10 nM",0.04 ± 0.0046
same,peptide microarray binding signal,"[2]; peptide region: H3 112-124, peptide modifications: H3K115ac H3K122me3, binder concentration: 100 nM",0.0592 ± 0.018
same,peptide microarray binding signal,[3]; [19],0.00634 ± 0.00027
same,peptide microarray binding signal,[3]; [20],0.00679 ± 0.00065
same,peptide microarray binding signal,[4]; [19],0.0228 ± 0.0018
same,peptide microarray binding signal,[4]; [20],0.0104 ± 0.00089
IHAKRVTIMPKDI [H3 112-124 I H A Kac Rcit V T I M P K D I],peptide microarray binding signal,"[1]; peptide region: H3 112-124, peptide modifications: H3K115ac H3R116cit, binder concentration: 50 nM",0.00668 ± 0.00021
same,peptide microarray binding signal,"[1]; peptide region: H3 112-124, peptide modifications: H3K115ac H3R116cit, binder concentration: 500 nM",0.0105 ± 0.00017
same,peptide microarray binding signal,"[2]; peptide region: H3 112-124, peptide modifications: H3K115ac H3R116cit, binder concentration: 10 nM",0.0109 ± 0.00031
same,peptide microarray binding signal,"[2]; peptide region: H3 112-124, peptide modifications: H3K115ac H3R116cit, binder concentration: 100 nM",0.016 ± 0.00067
same,peptide microarray binding signal,[3]; [21],0.00179 ± 5.5e-05
same,peptide microarray binding signal,[3]; [22],0.00211 ± 3.4e-05
same,peptide microarray binding signal,[4]; [21],0.00154 ± 1.8e-05
same,peptide microarray binding signal,[4]; [22],0.00127 ± 1.3e-05
IHAKRVTIMPKDI [H3 112-124 I H A Kac Rme V T I M P K D I],peptide microarray binding signal,"[1]; peptide region: H3 112-124, peptide modifications: H3K115ac H3R116me1, binder concentration: 50 nM",0.0108 ± 0.00025
same,peptide microarray binding signal,"[1]; peptide region: H3 112-124, peptide modifications: H3K115ac H3R116me1, binder concentration: 500 nM",0.0193 ± 0.00083
same,peptide microarray binding signal,"[2]; peptide region: H3 112-124, peptide modifications: H3K115ac H3R116me1, binder concentration: 10 nM",0.0322 ± 0.0019
same,peptide microarray binding signal,"[2]; peptide region: H3 112-124, peptide modifications: H3K115ac H3R116me1, binder concentration: 100 nM",0.0449 ± 0.0042
same,peptide microarray binding signal,[3]; [23],0.00519 ± 0.0005
same,peptide microarray binding signal,[3]; [24],0.00542 ± 0.00027
same,peptide microarray binding signal,[4]; [23],0.00293 ± 0.00034
same,peptide microarray binding signal,[4]; [24],0.00254 ± 3.9e-05
